Measurements published in PubChem BioAssay (NCI).
This is part of a sample that, as a whole, favours compounds with a hit. Of some 83,000 tested, about 20% had one in any assay.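 A percent growth of 40 corresponds to 60% growth inhibition; 0 means no net growth; -100 means all cells died. Active threshold: below 10.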 Values without a mark were called inactive. Calls of active or inactive are those of the source.

Test system: IGROV1 ovarian
Test: NCI-60 one-dose screen, 48 h (100 = growth as untreated, 0 = no growth, -100 = all killed)
Conditions: 10 µM unless noted
Method: Growth inhibition of the IGROV1 human tumor cell line is measured as a screen for anti-cancer activity. Cells are grown in 96 well plates and exposed to the test compound for 48 hours. Compounds are tested at a single concentration, which is 10^-5 M for most compounds. The reported endpoint is percent growth (GI% or GIPRCNT), where numbers from 0 - 100% represent growth inhibition, and numbers from -100% - 0 represent cell death. For example, a value of 40 represents 60% growth inhibition. A value of 0 means no net growth occurred over the course of the experiment. A value of -40 indicates 40% of cells at the beginning of the experiment died by the end of the experiment. A value of -100 means all cells are dead at the end of the experiment.
NCI-60 Human Tumor Cell Lines Screen was performed using the standard one-dose NCI protocol, which is described in more detail at https://dtp.cancer.gov/discovery_development/nci-60/default.htm.
Compounds with GIPRCNT values below 10 were considered active. Activity score was based on GIPRCNT using the following formula: […]
Score is 0 for GIPRCNT values of 100 or above, 50 for GIPRCNT values of 0, and 100 for GIPRCNT values of -100.

In order of falling growth:
1. Nc1c(C(=O)Nc2ccncc2)sc2nc3c(cc12)CCCCCC3  103%
2. O=C(CCc1nnc(Cn2cnc3nc[nH]c3c2=O)o1)c1nc2ncccc2[nH]1  102%
3. O=C1/C(=C/c2cccs2)SC(=S)N1CCCN1CCOCC1  97%
4. COc1ccc(/C(C)=C(/c2ccc(OCCCN(C)C)cc2)c2ccc(OC(=O)Cc3ccccc3)cc2)cc1  95%
5. COc1ccc(-c2nc3c(c(-c4ccccc4)nn3-c3ccccc3)c(-c3ccc(N4CCN(C)CC4)cc3)c2C#N)cc1  93.8%
6. O=S(=O)(NCCCNc1nccc(-c2c(-c3ccc(F)c(O)c3)nc3occn23)n1)c1ccccc1  92.1%
7. CC(C)c1ccc(NC(=O)Nc2ccc(NC(=O)CCCC(=O)NOCc3ccccc3)cc2)cc1  91.5%
8. Cc1c(-n2nnc(-c3nc4ccccc4s3)c2N)c(=O)n(-c2ccccc2)n1C  90.5%
9. S=C1CCSC(=S)N1CCCN1C(=S)CCSC1=S  85.8%
10. OCCOCCN(Cc1ccccn1)Cc1cc(I)cc(I)c1O  77.9%
11. O=C(O)c1ccc(-n2cc(/C=N/Nc3ccc(F)cc3)c(-c3cc4ccccc4oc3=O)n2)cc1  74%
12. CC(=O)N(N=Nc1ccccc1)c1cccc2ccccc12  62.9%
13. O=C1COCCN1c1ccc(Nc2nc(Cl)nc(OCc3cn(Cc4ccccc4)nn3)n2)cc1  62.6%
14. C=C(C)[C@@H]1CC[C@]2(C(=O)O)CC[C@]3(C)[C@H](CC[C@@H]4[C@@]5(C)C[C@@H](Cc6cn(CCO[C@@H]7O[C@H](COC(C)=O)[C@H](OC(C)=O)[C@H](OC(C)=O)[C@H]7OC(C)=O)nn6)[C@H](O)C(C)(C)[C@@H]5CC[C@]43C)[C@@H]12  59.3%
15. COc1cc2oc(-c3cccc(NC(=O)c4cccc(Br)c4)c3)cc(=O)c2c(OC)c1OC  58.8%
16. Cc1nc2sc(C(=O)Nc3ccccc3)c(N)c2cc1C(=O)c1ccccc1  56.8%
17. C=CCc1c2c(c(OC)c3ccoc13)C(=O)/C(=C/c1ccccc1OC)O2  54.8%
18. N#C/C(=C\c1ccc2ccccc2c1)c1cc2ccccc2[nH]1  48.1%
19. OB(O)c1cccc(-c2nc3ccc4[nH]ncc4c3c3c2CCCC3)c1  47.2%
20. COc1ccc(Cc2cc(-c3ccccc3)nn(Cc3ccccc3)c2=O)cc1OC  47%
21. Nc1ncnc2c1N=C(c1ccc(Cl)cc1)CC(c1ccc3c(c1)OCO3)N2 (stereo not given)  46%
22. Brc1ccc2[nH]cc(-c3nonc3-c3c[nH]c4ccccc34)c2c1  43.6%
23. N#CC1=C(c2ccc(Cl)cc2)Nc2c(c(-c3ccc(Cl)cc3)nn2-c2ccccc2)C12C(=O)Nc1ccc(Cl)cc12 (stereo not given)  36.7%
24. O=C1Nc2ccccc2[C@]12CC(c1ccccc1)=NN2  33.1%
25. C#CCOc1cccc(Nc2ncnc3c(NC(=O)C=C)cccc23)c1  31%
26. CCNc1cc(-c2cccc(OC(F)(F)F)c2)nc2ccc(N3CCCC3)cc12  27.1%
27. Cc1ccc(-c2csc(NC(=O)CN3CCN(c4cc5c(cc4F)c(=O)c(C(=O)O)cn5C4CC4)CC3)n2)cc1  25.4%
28. COC(=O)c1n[nH]c2ccc3nc(-c4cn[nH]c4C(F)(F)F)c4c(c3c12)CCCC4  19.5%
29. COCCNC(=O)c1ccc(-c2nc3ccc4[nH]ncc4c3c3c2CCCC3)cc1  15.8%
30. COc1cc(/C=C\c2cc(/C=C\c3ccc(O)c(OC)c3)n(C(=O)COc3ccc(Cl)cc3Cl)n2)ccc1O  12.5%
31. O=C(NCCCCNC(=O)OCc1ccc2c(Cl)cc(Cl)c(O)c2n1)OCc1ccc2c(Cl)cc(Cl)c(O)c2n1  11.1%

`COC(=O)c1cc(-c2ccc(S(C)(=O)=O)cc2)[nH]c1N/N=C/c1c(Cl)cccc1Cl` was tested, and the growth was -43.6% (active).
`Cc1ccc2c3c(c(=O)[nH]c2c1)C1(C(C#N)=C(N)O3)c2cc(Br)ccc2-c2ccc(Br)cc21` was tested, and the growth was -13.2% (active).
With `COc1cccc(CNc2ncnc3c2ncn3C2OC(CO)C(O)C2O)c1O` (stereo not given) the growth was -23.4% (active).
For `O=C(OCc1ccc2cccc(O)c2n1)N1CCN(C(=O)c2cc3cc(F)ccc3[nH]2)CC1`, the growth was -91.4% (active).
For `O=C1Nc2ccccc2/C1=C\c1nc(-c2ccccc2F)n2ccccc12`, the growth was 2.99% (active).
In the case of `Cn1cc(-c2csc(-c3c[nH]c4ccc(Br)cc34)n2)c2cnccc21`, the growth is reported as -77.8% (active).
For `CN[C@]12CC3(C=CC(=O)C=C3)O[C@@]1(Cc1ccc(OC)cc1)N(C)C(=O)N2`, the growth was -28.4% (active).
With `COC1C[C@H](O[C@@H]2C[C@H](O[C@@H]3C[C@H](O[C@@H]4C(=O)c5c(cc6cc(O[C@H]7C[C@@H](O[C@H]8C[C@@H](O)[C@H](O)C(C)O8)[C@H](O)C(C)O7)c(C)c(O)c6c5O)C[C@H]4C(OC)C(=O)[C@@H](O)[C@@H](C)O)OC(C)[C@H]3O)OC(C)[C@@H]2O)OC(C)[C@@H]1O` (stereo not given in full) the growth was 9.46% (active).
For `CCC(=C(c1ccc(OCCN2CCCC2)cc1)c1ccc(OCCN2CCCC2)cc1)c1ccc(Cl)cc1`, the growth was -20.2% (active).
